# Measurements as given in PubChem BioAssay AID2284359 (EPA ToxCast).
# Records with an inconclusive call do not appear. The source made the active and inactive calls. How the source made its calls: active means hit-call score of the fitted dose curve at least 0.9, where 1 is the maximum; inconclusive means response in the unintended direction; inactive means score below 0.9.
# Assay: ATG_M_06_EcoTox2: Attagene TRANS-FACTORIAL EcoTox-2 HepG2 Assay for M06 Transcription Factor (Internal Marker)
# Description: ATG_EcoTox2 is a cell-based, multiplexed assay created by modifying the existing Attagene TRANS-FACTORIAL system to include a panel of nuclear receptors from some or all the following species: human (Homo sapiens), african clawed frog (Xenopus laevis), rainbow trout (Oncorhynchus mykiss), japanese medaka (Oryzias latipes), and zebrafish (Danio rerio). The ECOTOX2-FACTORIAL format uses HepG2, a human liver cell line, with measurements taken at 24 hours after chemical dosing in a 24-well plate. ATG_M_06_EcoTox2 is one of 29 assay components calculated in the ATG_EcoTox2 assay. It is designed to make measurements of mRNA induction, a form of inducible reporter, as detected with fluorescence intensity signals by Reverse transcription polymerase chain reaction (RT-PCR) and Capillary electrophoresis technology.The assay endpoint ATG_M_06_EcoTox2 was analyzed in the positive analysis fitting direction relative to DMSO as the negative control and baseline of activity. Using a type of inducible reporter, measures of mRNA for gain-of-signal activity can be used to understand the background control at the transcription factor-level as they relate to the gene. Furthermore, this assay endpoint can be referred to as a secondary readout, because this assay has produced multiple assay endpoints where this one serves a background control function. To generalize the intended target to other relatable targets, this assay endpoint is annotated to the background measurement intended target family, where the subfamily is internal marker.
# Human liver HepG2 cells are transiently transfected with multiple reporter transcription units (MRTUs) in 6-well plates using FuGene 6 reagent (Roche; 3 ml FuGene/1 mg DNA). The MRTU constructs are regulated by a cis-regulating element (promoter). Each RTU expresses a GAL4-UAS that regulates the transcription of a nearby target reporter gene sequence. A major difference between the CIS and TRANS system is that in CIS activities of endogenous TFs are measured, whereas the TRANS assay evaluates changes in activities of exogenous, chimeric NR-Gal4 proteins. […] At the end of 24 hour incubation, total RNA was isolated using TriZol reagent (Invitrogen). The isolated RNA is then reverse-transcribed using oligo(dT) primer and Mo-MLV reverse transcriptase (Invitrogen) with DNAse I (Ambion) treatment for 30 min. The one-tenth of the produced cDNA was amplified by PCR using Taq DNA polymerase (Invitrogen) and two reporter sequence-specific primers. […] The fragments were purified using Qiaquick PCR columns (Qiagen), analyzed on an ABI 3130xL genetic analyzer (Applied Biosystems) with peak positions identified by using a set of X-rhodamine (ROX)-labeled MapMarker1000 molecular weight standards (BioVentures). […]
row,Compound,outcome
1,O=P(Oc1ccccc1)(Oc1ccccc1)Oc1ccccc1,inactive
2,O=C(O)C(F)(F)C(F)(F)C(F)(F)C(F)(F)C(F)(F)C(F)(F)C(F)(F)F,inactive
3,O=S(=O)(O)C(F)(F)C(F)(F)C(F)(F)C(F)(F)C(F)(F)C(F)(F)F,inactive
4,CCCCOCN(C(=O)CCl)c1c(CC)cccc1CC,inactive
